# Source: PubChem (National Center for Advancing Translational Sciences (NCATS))
# KB-3-1 cytotox = qHTS assay for MDR1-selective chemotherapeutics: Primary screen using the parental adenocarcinoma cell KB-3-1. KB-3-1 viability, CellTiter-Glo ATP luminescence, 72 h. Potency, µM (titrated, usually from 46.1 µM), usual class: cytotoxic. 400,000 tested, 1.4% active; further: potency means the concentration at half of the fitted maximal effect; nearly all actives have a fitted effect of over 60% in size
#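 Using CellTiter-Glo luminescence, growth of non-resistant KB-3-1 adenocarcinoma cells is assessed 72 h after pin-tool compound addition at 37 °C. Normalized responses across the concentration series yield fitted curves.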
# PI4K2A block = qHTS for small molecular inhibitors of PI4K2A; AID 1346378, 2018; activity change, negative = inhibition, % at 76.9 µM; 420,000 tested, 0.13% active; Phosphatidylinositol 4-kinase type 2-alpha (Homo sapiens), Q9BTU6; purified PI4K2A, ADP-Glo luminescence, 1 h; stronger effect = lower value; in the data active means activity change below about -50%; inconclusive means mostly about -30% to -49%;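 further: -100% = wells without enzyme as full effect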
# Target sequence (Q9BTU6 whole entry, looked up): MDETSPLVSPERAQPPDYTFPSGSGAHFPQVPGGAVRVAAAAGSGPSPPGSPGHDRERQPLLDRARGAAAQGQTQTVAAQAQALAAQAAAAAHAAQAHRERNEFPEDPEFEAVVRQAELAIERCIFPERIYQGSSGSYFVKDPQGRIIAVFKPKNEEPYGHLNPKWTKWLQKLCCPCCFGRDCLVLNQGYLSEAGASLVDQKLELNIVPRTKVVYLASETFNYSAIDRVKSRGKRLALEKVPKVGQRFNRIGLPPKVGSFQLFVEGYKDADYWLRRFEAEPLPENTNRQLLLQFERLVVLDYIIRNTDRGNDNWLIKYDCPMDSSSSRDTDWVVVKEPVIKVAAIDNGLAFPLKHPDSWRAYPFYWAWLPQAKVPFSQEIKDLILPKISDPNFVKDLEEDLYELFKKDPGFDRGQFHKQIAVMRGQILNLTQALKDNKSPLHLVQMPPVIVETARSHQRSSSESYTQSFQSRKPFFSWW
#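 Compounds are screened against recombinant PI4K2A using PI as substrate and ATP, the latter dispensed at 300 microM. Reactions run one hour at ambient temperature before ADP-Glo detection; full inhibition defined by wells lacking enzyme.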
# A549 viability = Nrf2 qHTS screen for inhibitors: counterscreen for cytotoxicity; A549 ARE-Fluc cells, CellTiter-Fluor viability, 18-24 h; Potency, µM (doses to about 46 µM), for the others: at the top dose activity change, negative = cytotoxicity, actives largely listed as inhibitors; 390,000 tested, 0.16% active; AID 504648, 2011; further: potency means the concentration at half of the fitted maximal effect
#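 A549 ARE-Fluc cells in 5% FBS OPTI-MEM, 5000 cells/well, rested 2 h then exposed to compounds in concentration-response for 18-24 h at 37 °C. Viability by CellTiter-Fluor fluorescence (Ex 405/Em 525) after 30 min; luciferase luminescence (BugLite, 15 min, RT) read afterwards.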
# KB-V1 MDR tox = qHTS assay for MDR1-selective chemotherapeutics: Primary screen using the drug-selected MDR subline cells KB-V1; Potency, µM (doses to about 46.1 µM), hits mostly cytotoxic; 400,000 tested, 3.4% active; KB-V1 MDR cells viability, CellTiter-Glo, 72 h; further: potency means the concentration at half of the fitted maximal effect; nearly all actives have a fitted effect of over 60% in size
#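 qHTS viability screen in drug-selected KB-V1 MDR cells: 72 h compound treatment at 37 degrees C, ATP luminescence end point.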
# Giardia killer = Small Molecules that selectively kill Giardia lamblia: qHTS; activity change, % at 7.66 µM, hits read low; Giardia lamblia trophozoite viability; 340,000 tested, 0.15% active; in the data active means activity change below about -80%; inconclusive means between about -30% and that limit;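 further: parasites exposed to compound for two days anaerobically before the ATP read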
#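 Killing of trophozoites was scored by loss of ATP luminescence after a 48 hrs anaerobic exposure to compounds at 37 deg C, using 100 cells per well.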
# Nrf2 inh = Nrf2 qHTS screen for inhibitors; A549 ARE-Fluc reporter, luciferase luminescence, 18-24 h; Potency, µM (top dose mostly 46 µM), for inactives: at the highest dose activity change, negative = inhibition, most hits filed as inhibitors; 360,000 tested, 2.1% active; AID 504444, 2011; further: potency means the concentration at half of the fitted maximal effect; nearly all actives have a fitted effect of over 60% in size
#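 Reporter: ARE-Fluc in A549. Exposure: 18-24 h, 37 °C, 5% CO2, 5% FBS OPTI-MEM. Readouts: fluorescent cytotoxicity (CellTiter-Fluor), then luminescent Nrf2 signal after BugLite.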
# * marks the source's active call; other numbers are inactive results; i = inactive; ? = inconclusive; · = no result given. A selection: hits, their analogues and other compounds. The true share with any hit is near 5.7%. Unless noted, the call rests on the fitted dose curve; in most records, active means well fitted curve in the direction sought with a large enough effect; inconclusive means small, poorly fitted or top-dose-only effect, or another doubt; inactive means no such curve, though single readings can be large; an effect the other way counts as inactive or inconclusive. Unless noted, on the % scale 0 is the no-effect control and ±100 the full control effect.
SMILES,KB-3-1 cytotox,PI4K2A block,A549 viability,KB-V1 MDR tox,Giardia killer,Nrf2 inh
Cc1ccc(NC(=O)c2cc(S(=O)(=O)N3CCCc4ccccc43)ccc2F)cc1F,25.9µM*,-6.0,1.8%,i,·,·
COc1ccc(-c2csc(NC(=O)Cc3cc(OC)c(OC)c(OC)c3)n2)cc1OC,i,2.1,?,6.51µM*,-0.4,20.6µM*
CC(NC(=O)c1ccc2c(=O)n3c(nc2c1)CCC3)c1ccc(S(N)(=O)=O)cc1 (stereo not given),i,0.3,5.2%,i,4.2,11.9%
O=C(O)c1cc([N+](=O)[O-])ccc1N1CCC(Cc2ccccc2)CC1,i,2.2,?,i,1.8,?
COc1ccc(-c2nnc(SCC(=O)Nc3ccc(S(=O)(=O)Nc4cc(C)nc(C)n4)cc3)n2-c2ccc(OC)cc2)cc1,·,-1.1,·,·,·,·
CC(=O)O[C@H]1C(=O)[C@@]2(C)C([C@H](OC(=O)c3ccccc3)[C@]3(O)C[C@H](OC(=O)[C@H](O)[C@@H](NC(=O)c4ccccc4)c4ccccc4)C(C)=C1C3(C)C)[C@]1(OC(C)=O)CO[C@@H]1C[C@H]2O (stereo not given in full),0.058µM*,2.3,-22.5%,?,?,-20.2%
Cn1cc(/C=N/n2cnc3scc(-c4ccccc4)c3c2=O)c2ccccc21,5.17µM*,6.2,-26.4%,2.06µM*,3.7,?
CCN(CC)c1ccc(C(=O)N/N=C(\C)c2ccc(O)cc2)cc1,13µM*,1.8,1.2%,i,17.2,9.6%
O=C1N[C@@H](Cc2ccccc2)C(=O)N2[C@@H]3N(S(=O)(=O)c4ccccc4)c4ccccc4[C@]3(Br)C[C@@H]12,i,5.1,3.4%,i,35.0,-23.9%
O=C(N1CCN(c2ccccc2F)CC1)C12CC3CC(CC(C3)C1)C2,i,-0.8,?,18.4µM*,-5.0,-11.2%
C[N+]1(CCCCSc2ccc(O)cc2)CCCCC1,18.4µM*,1.1,-10.3%,i,3.2,?
Cc1ccc(NC(=O)N2CCC(C(=O)c3ccc(F)cc3)CC2)cc1,i,6.3,1.8%,23.1µM*,4.4,?
CC(C)(C)c1ccc(C(=O)O/N=C(\N)c2ccccn2)cc1,i,?,-16.7%,i,?,?
CCOP(=O)(OCC)c1nc(-c2ccc(Cl)cc2Cl)oc1N1CCCCC1,i,-0.1,?,?,8.1,20.6µM*
CN(C)CCCNc1nccc(N2CCN(C)CC2)n1,i,·,·,i,·,·
COCCNc1oc(-c2cccs2)nc1S(=O)(=O)c1ccc(C)cc1,i,-0.7,6.5%,?,-18.7,?
COc1ccc(C2=NOC(C(=O)NCc3ccc(F)cc3)C2)cc1 (stereo not given),7.31µM*,-4.5,0.0%,14.6µM*,-5.2,-11.4%
COc1oc(C(=O)NC2CCCCC2)c(-c2ccc(Cl)cc2)c1S(=O)(=O)c1ccccc1,?,5.1,-5.5%,4.61µM*,-1.1,-4.8%
Cc1[nH]n(-c2ccccc2)c(=O)c1/C=N/N1CCOCC1,i,-6.0,4.8%,i,2.1,4.4%
COc1ccc(Nc2nc3c(S(=O)(=O)c4ccccc4)nnn3c3ccc(Cl)cc23)cc1,·,1.1,?,·,16.2,?
O=C([C@@H]1CC=C[C@@H]2CCN(C3CCCCC3)C(=O)[C@@H]21)N1CCOCC1,i,·,·,i,·,·
Cc1ccc(NC(=O)C2CCCN(c3ncccn3)C2)cc1F (stereo not given),i,6.6,1.1%,16.4µM*,-14.1,?
CC(=O)Nc1cccc(-c2ccnc3c2CC(C)(C(=O)NCC2CC2)O3)c1 (stereo not given),11.6µM*,0.0,·,i,·,·
Cc1cc(C)cc(N(CC(=O)N2CCC(C)CC2)S(=O)(=O)c2ccccc2)c1,i,1.3,-13.0%,16.4µM*,-11.4,-10.8%
COc1ccc(-c2cn3cc(C)ccc3n2)cc1F,i,12.0,3.3%,?,?,?
COc1ccc(C(=O)NCCn2cc(SCC(=O)Nc3ccc(C)cc3)c3ccccc32)cc1,i,-1.9,-26.5%,i,·,·
